Test results as given in PubChem BioAssay (EPA / NIEHS).
Activity calls are given as the source filed them. How the source made its calls: active means hit-call score of the fitted dose curve at least 0.9, where 1 is the maximum; inactive means score below 0.9.

Read-out: Fatty Acid-Binding Protein 1 (FABP1), FABP1 (gene 2168)
Test: LTEA_HepaRG_FABP1: Life Technologies and Expression Analysis (LTEA) Assay for Fatty Acid-Binding Protein 1 (FABP1) using HepaRG (AID 2283494)
Conditions: mRNA level, 48 h; actives raise or lower the signal
Procedure, shortened: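 qRT-PCR readout of FABP1 transcript (normalized to three housekeeping genes) after 48 h chemical exposure of HepaRG cells; eight concentrations, half-log steps, max 100 uM, 0.5% DMSO vehicle; gain or loss fitted relative to DMSO baseline.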

Which AC50 does the source give for Cc1ccc([N+](=O)[O-])cc1 here?
The AC50 was 10 µM (active).

For C[C@]12C=CC3=C4CCC(=O)C=C4CC[C@H]3[C@@H]1CC[C@@H]2O, which AC50 is on record?
The AC50 was 47.7 µM (active).

With Nc1ccc(Cc2ccc(N)cc2)cc1 as the compound, how does the outcome read?
Its outcome is “inactive”.

With O=[N+]([O-])C(Br)(CO)CO as the compound, how does the outcome read?
Its outcome is “inactive”.

For COC(=O)c1ccccc1N, which outcome is on record?
Its outcome is “inactive”.

With O=[N+]([O-])c1ccc(Oc2ccc(Cl)cc2Cl)cc1 as the compound, how does the outcome read?
The outcome was “inactive”.

CC(C)(C)C(O)(CCc1ccc(Cl)cc1)Cn1cncn1 (configuration not stated) was tested. Which AC50 did it give?
Its AC50 is 11.5 µM (active).

CCCCCCCCOC(=O)c1ccc(C(=O)OCCCCCCCC)c(C(=O)OCCCCCCCC)c1 was tested. Which outcome did it give?
The outcome was “inactive”.

c1ccc2c(c1)oc1ccccc12 was tested. Which outcome did it give?
Its outcome is “inactive”.

For O=C(O)C1C2CCC(O2)C1C(=O)O (configuration not stated), which AC50 is on record?
Its AC50 is 77.9 µM (active).

With c1ccc2c(c1)-c1cccc3cccc-2c13 as the compound, how does the AC50 read?
The AC50 was 50 µM (active).

How did the outcome turn out when N#CC(Br)Br was run?
The outcome was “inactive”.

CCC[CH2][Sn]([Cl])([CH2]CCC)[CH2]CCC was tested. Which AC50 did it give?
Its AC50 is 2.31 µM (active).

Clc1ccc(C(c2ccc(Cl)cc2)C(Cl)(Cl)Cl)cc1 was tested. Which AC50 did it give?
Its AC50 is 50 µM (active).

How did the outcome turn out when Oc1ccc2ccc3cccc4ccc1c2c34 was run?
Its outcome is “inactive”.

Which outcome does the source give for [O-][Cl+]O here?
Its outcome is “inactive”.

Which AC50 does the source give for ClC1=C(Cl)C2(Cl)C3C(Cl)C=CC3C1(Cl)C2(Cl)Cl (configuration not stated) here?
The AC50 was 15.9 µM (active).

With CC(C)(C)OOC(C)(C)CCC(C)(C)OOC(C)(C)C as the compound, how does the outcome read?
The outcome was “inactive”.

For Nc1ccc(N=Nc2ccccc2)cc1, which AC50 is on record?
Its AC50 is 21.4 µM (active).

CCN(CC)N=O was tested. Which outcome did it give?
Its outcome is “inactive”.

With CC(C)N(Cc1ccccc1)C(=O)C(C)(C)C as the compound, how does the AC50 read?
Its AC50 is 8.19 µM (active).

For COC(=O)Nc1nc2ccccc2[nH]1, which outcome is on record?
The outcome was “inactive”.

Which AC50 does the source give for ClC1=C(Cl)[C@]2(Cl)[C@H]3[C@H]([C@@H]4C=C[C@H]3C4)[C@@]1(Cl)C2(Cl)Cl here?
Its AC50 is 6.01 µM (active).

O=C(N[C@H](c1ccccc1)[C@@H]1CN2CCC1CC2)c1c(Cl)ccc(C(F)(F)F)c1Cl was tested. Which AC50 did it give?
Its AC50 is 85.1 µM (active).

For c1ccc(N=Nc2ccccc2)cc1, which outcome is on record?
Its outcome is “inactive”.

For CN(C)c1ccc(C(=O)c2ccc(N(C)C)cc2)cc1, which AC50 is on record?
The AC50 was 50 µM (active).

With Nc1ccc(Cl)cc1N as the compound, how does the AC50 read?
Its AC50 is 28.2 µM (active).

CS(=O)(=O)NC(=O)c1cc(Oc2ccc(C(F)(F)F)cc2Cl)ccc1[N+](=O)[O-] was tested. Which outcome did it give?
The outcome was “inactive”.

Read-out: Cytochrome P450 4A22 (Homo sapiens) (UniProt Q5TCH4)
Test: LTEA_HepaRG_CYP4A22: Life Technologies and Expression Analysis (LTEA) Assay for Cytochrome P450 4A22 (CYP4A22) using HepaRG (AID 2283495)
Conditions: mRNA level, 48 h; actives raise or lower the signal
Procedure, shortened: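 Differentiated HepaRG cells in serum-free induction medium exposed 48 h in duplicate to eight half-log concentrations up to 100 uM in 0.5% DMSO. CYP4A22 mRNA quantified by TaqMan qRT-PCR, normalized to ACTB, GAPDH and POLR2A; bidirectional fit versus DMSO.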

Cc1ccc([N+](=O)[O-])cc1 was tested. Which outcome did it give?
The outcome was “inactive”.

With Nc1ccc(Cc2ccc(N)cc2)cc1 as the compound, how does the outcome read?
Its outcome is “inactive”.

How did the outcome turn out when O=[N+]([O-])C(Br)(CO)CO was run?
Its outcome is “inactive”.

How did the outcome turn out when COC(=O)c1ccccc1N was run?
Its outcome is “inactive”.

O=[N+]([O-])c1ccc(Oc2ccc(Cl)cc2Cl)cc1 was tested. Which outcome did it give?
Its outcome is “inactive”.

How did the AC50 turn out when CC(C)(C)C(O)(CCc1ccc(Cl)cc1)Cn1cncn1 (configuration not stated) was run?
Its AC50 is 57 µM (active).

With CCCCCCCCOC(=O)c1ccc(C(=O)OCCCCCCCC)c(C(=O)OCCCCCCCC)c1 as the compound, how does the outcome read?
Its outcome is “inactive”.

With c1ccc2c(c1)oc1ccccc12 as the compound, how does the outcome read?
The outcome was “inactive”.

Which AC50 does the source give for O=C(O)C1C2CCC(O2)C1C(=O)O (configuration not stated) here?
Its AC50 is 50 µM (active).

N#CC(Br)Br was tested. Which outcome did it give?
The outcome was “inactive”.

How did the AC50 turn out when Clc1ccc(C(c2ccc(Cl)cc2)C(Cl)(Cl)Cl)cc1 was run?
Its AC50 is 50 µM (active).

With Oc1ccc2ccc3cccc4ccc1c2c34 as the compound, how does the outcome read?
The outcome was “inactive”.

With ClC1=C(Cl)C2(Cl)C3C(Cl)C=CC3C1(Cl)C2(Cl)Cl (configuration not stated) as the compound, how does the AC50 read?
Its AC50 is 13.1 µM (active).

Which outcome does the source give for CC(C)(C)OOC(C)(C)CCC(C)(C)OOC(C)(C)C here?
Its outcome is “inactive”.

For Nc1ccc(N=Nc2ccccc2)cc1, which AC50 is on record?
The AC50 was 13.3 µM (active).

How did the outcome turn out when CCN(CC)N=O was run?
Its outcome is “inactive”.

Which outcome does the source give for CC(C)N(Cc1ccccc1)C(=O)C(C)(C)C here?
The outcome was “inactive”.

For COC(=O)Nc1nc2ccccc2[nH]1, which outcome is on record?
The outcome was “inactive”.

With ClC1=C(Cl)[C@]2(Cl)[C@H]3[C@H]([C@@H]4C=C[C@H]3C4)[C@@]1(Cl)C2(Cl)Cl as the compound, how does the AC50 read?
Its AC50 is 29.1 µM (active).

With O=C(N[C@H](c1ccccc1)[C@@H]1CN2CCC1CC2)c1c(Cl)ccc(C(F)(F)F)c1Cl as the compound, how does the AC50 read?
The AC50 was 14.6 µM (active).

How did the outcome turn out when c1ccc(N=Nc2ccccc2)cc1 was run?
The outcome was “inactive”.

CN(C)c1ccc(C(=O)c2ccc(N(C)C)cc2)cc1 was tested. Which AC50 did it give?
Its AC50 is 50 µM (active).

For Nc1ccc(Cl)cc1N, which AC50 is on record?
Its AC50 is 29.7 µM (active).

CS(=O)(=O)NC(=O)c1cc(Oc2ccc(C(F)(F)F)cc2Cl)ccc1[N+](=O)[O-] was tested. Which outcome did it give?
The outcome was “inactive”.
